According to PubChem BioAssay (EPA / NIEHS):
Results filed as inconclusive are left out. Active and inactive are the calls of the source. Rule for the calls: active = hit-call score of the fitted dose curve at least 0.9, where 1 is the maximum; inconclusive = response in the unintended direction; inactive = score below 0.9.

Experiments:
[1] = ACEA_ER_AUC_viability: ACEA Biosciences xCELLigence Real-Time Cell Analysis on Estrogen Receptor Agonism for Viability (AID 2283782);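 note: continuous compound exposure with impedance area under curve over 80 h; hit means loss of impedance signal meaning reduced cell growth or viability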
Summary of the method: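 T-47D; phenol red-free RPMI1640 + 10% CS-FBS; 8 conc., 1:4 serial, max 100 uM final, ≤0.5% DMSO; n = 2; continuous exposure; impedance monitored to 80 h post-dose; AUC vs DMSO.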

AR (gene 367) [2] = molecular target: AR (gene 367) (UniProt P10275); assay: ACEA_AR_agonist_80hr: ACEA Biosciences xCELLigence Real-Time Cell Analysis on Androgen Receptor Agonism for Proliferation (AID 2283783);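 note: hits increase impedance growth signal above DMSO baseline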
AR (gene 367), sequence (P10275 whole entry, looked up): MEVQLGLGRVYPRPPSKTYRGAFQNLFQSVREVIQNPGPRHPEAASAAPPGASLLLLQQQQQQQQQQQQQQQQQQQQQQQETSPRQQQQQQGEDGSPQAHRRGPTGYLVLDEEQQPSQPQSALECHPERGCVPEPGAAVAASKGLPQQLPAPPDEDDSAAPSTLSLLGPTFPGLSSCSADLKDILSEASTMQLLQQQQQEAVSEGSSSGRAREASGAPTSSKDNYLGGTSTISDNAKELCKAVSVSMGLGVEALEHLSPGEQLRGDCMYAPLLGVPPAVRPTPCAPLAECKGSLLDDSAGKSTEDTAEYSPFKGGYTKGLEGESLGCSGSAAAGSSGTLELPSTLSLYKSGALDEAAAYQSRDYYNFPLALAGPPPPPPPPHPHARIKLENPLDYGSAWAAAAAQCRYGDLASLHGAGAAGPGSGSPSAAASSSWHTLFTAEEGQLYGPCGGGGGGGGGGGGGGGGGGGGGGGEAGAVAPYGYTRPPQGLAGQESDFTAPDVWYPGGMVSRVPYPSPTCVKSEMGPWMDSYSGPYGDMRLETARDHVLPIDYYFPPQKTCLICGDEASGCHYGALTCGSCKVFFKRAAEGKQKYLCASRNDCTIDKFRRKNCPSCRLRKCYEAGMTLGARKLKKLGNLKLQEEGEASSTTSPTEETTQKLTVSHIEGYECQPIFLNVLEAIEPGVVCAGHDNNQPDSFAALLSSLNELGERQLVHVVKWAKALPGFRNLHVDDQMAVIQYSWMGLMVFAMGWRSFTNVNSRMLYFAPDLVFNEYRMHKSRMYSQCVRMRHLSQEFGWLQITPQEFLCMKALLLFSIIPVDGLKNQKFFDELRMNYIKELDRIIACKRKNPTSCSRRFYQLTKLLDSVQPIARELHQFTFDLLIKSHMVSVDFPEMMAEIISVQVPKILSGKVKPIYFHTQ
Summary of the method: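 Androgen-driven proliferation in 22Rv1 cells is tracked as electrical impedance, taken 80 h after continuous exposure to compound (eight concentrations, 1:4 steps, maximum 100 uM final). Activity is fitted in the positive direction with DMSO as baseline.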

[3] = STM_H9_NormalizedViability: Cytotoxicity Assessment at 120 hours in the Stemina devTOX quickPredict H9 human embryonic stem cell (hESC)-based Assay (AID 2283784)
Summary of the method: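 Chemicals are tested blinded on H9 human embryonic stem cells in the pluripotent state, with medium exchanged daily. After background correction, fluorescence from CellTiter-Fluor is scaled against 0.1% DMSO wells, and decreases are scored.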

AR (gene 367) [4] = molecular target: AR (gene 367) (UniProt P10275); assay: ACEA_AR_antagonist_80hr: ACEA Biosciences xCELLigence Real-Time Cell Analysis on Androgen Receptor Antagonism for Proliferation (AID 2283787);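 note: 22Rv1 human prostate cancer cells with growth followed by electrical impedance; hits lower the impedance growth signal relative to DMSO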
Summary of the method: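 Growth-kinetic antagonist readout in 22Rv1 cells, taken 80 h after continuous compound exposure. Activity fitted as signal loss relative to DMSO negative control.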

[5] = molecular target: Estrogen receptor (Homo sapiens) (UniProt P03372); assay: ATG_hERa_XSP1: Attagene TRANS-FACTORIAL Multi-Species (XSP1) HepG2 Assay for human Estrogen Receptor (ESR1) (AID 2283780)
Estrogen receptor (Homo sapiens), sequence (P03372 whole entry, looked up, the tested form may be a part): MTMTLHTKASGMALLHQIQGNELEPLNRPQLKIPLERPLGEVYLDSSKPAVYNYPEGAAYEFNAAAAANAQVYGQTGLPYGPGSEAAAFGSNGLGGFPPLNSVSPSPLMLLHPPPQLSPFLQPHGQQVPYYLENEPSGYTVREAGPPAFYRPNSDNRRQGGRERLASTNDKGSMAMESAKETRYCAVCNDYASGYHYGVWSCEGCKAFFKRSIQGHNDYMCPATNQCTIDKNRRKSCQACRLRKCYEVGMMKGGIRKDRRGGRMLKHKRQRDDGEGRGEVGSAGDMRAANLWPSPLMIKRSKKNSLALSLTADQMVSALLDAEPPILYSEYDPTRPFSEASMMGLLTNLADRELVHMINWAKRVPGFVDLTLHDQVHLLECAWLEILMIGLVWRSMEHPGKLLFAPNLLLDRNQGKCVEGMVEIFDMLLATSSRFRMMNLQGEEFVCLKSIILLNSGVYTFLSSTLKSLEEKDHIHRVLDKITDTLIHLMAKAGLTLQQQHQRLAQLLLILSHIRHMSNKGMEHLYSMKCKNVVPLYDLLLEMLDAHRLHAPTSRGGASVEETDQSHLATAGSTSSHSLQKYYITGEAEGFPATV
Summary of the method: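 HepG2 cells transiently transfected with GAL4-UAS reporter units and chimeric NR-Gal4 constructs; 24 h after dosing, reporter mRNA quantified by RT-PCR and capillary electrophoresis. Medium contained 3 nM 6-alpha-fluorotestosterone; activity fitted as gain-of-signal versus DMSO.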

[6] = test system: turtle Estrogen Receptor (ESR1), gene 101933533; assay: ATG_trERa_XSP1: Attagene TRANS-FACTORIAL Multi-Species (XSP1) HepG2 Assay for turtle Estrogen Receptor (ESR1) (AID 2283781)
Summary of the method: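 Activity was taken as gain of reporter transcript over DMSO controls. HepG2 cells carrying GAL4-UAS-driven reporters were exposed for 24 h before RNA was extracted and reporter sequences were measured by fluorescence after capillary separation.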

[7] = molecular target: Estrogen receptor beta (Homo sapiens) (UniProt Q92731); assay: ATG_hERb_XSP1: Attagene TRANS-FACTORIAL Multi-Species (XSP1) HepG2 Assay for human Estrogen Receptor (ESR2) (AID 2283788)
Estrogen receptor beta (Homo sapiens), sequence (Q92731 whole entry, looked up, the tested form may be a part): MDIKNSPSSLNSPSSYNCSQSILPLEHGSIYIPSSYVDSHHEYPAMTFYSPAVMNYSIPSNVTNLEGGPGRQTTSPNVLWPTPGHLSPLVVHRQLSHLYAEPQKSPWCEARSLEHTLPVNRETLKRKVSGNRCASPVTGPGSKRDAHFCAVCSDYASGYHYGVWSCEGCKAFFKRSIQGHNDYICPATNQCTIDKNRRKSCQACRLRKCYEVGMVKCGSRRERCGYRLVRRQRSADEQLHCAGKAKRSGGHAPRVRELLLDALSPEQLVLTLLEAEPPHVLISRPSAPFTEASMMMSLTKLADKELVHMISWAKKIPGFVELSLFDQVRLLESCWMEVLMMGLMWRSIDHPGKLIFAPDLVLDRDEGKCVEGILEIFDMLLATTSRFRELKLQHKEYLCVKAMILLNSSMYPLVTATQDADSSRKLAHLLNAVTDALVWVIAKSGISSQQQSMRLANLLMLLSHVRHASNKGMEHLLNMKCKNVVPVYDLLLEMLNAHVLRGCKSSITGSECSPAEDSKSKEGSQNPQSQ
Summary of the method: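 Measured endpoint is transcriptional gain of signal from a GAL4-UAS reporter controlled by chimeric ERβ in HepG2 liver cells. Exposure lasts 24 h alongside 3 nM 6-alpha-fluorotestosterone, with DMSO as negative control.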

[8] = ATG_M_06_XSP1: Attagene TRANS-FACTORIAL Multi-Species (XSP1) HepG2 Assay for M06 Transcription Factor (Internal Marker) (AID 2283790)
Summary of the method: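 Transfected HepG2 multi-reporter system treated 24 h in the presence of 3 nM 6-alpha-fluorotestosterone. The M06 internal marker transcript was quantified by RT-PCR with capillary electrophoresis as a background control, and gain of signal was scored versus DMSO.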

[9] = ATG_M_61_XSP1: Attagene TRANS-FACTORIAL Multi-Species (XSP1) HepG2 Assay for M61 Transcription Factor (Internal Marker) (AID 2283797)
Summary of the method: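 HepG2 cells transiently transfected with multiplexed GAL4-driven reporter units, dosed 24 h with 3 nM 6-alpha-fluorotestosterone present. Reporter mRNA quantified by RT-PCR, 6-FAM labelling, HpaI digestion and capillary electrophoresis; internal-marker background control, gain of signal versus DMSO.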

[10] = molecular target: Peroxisome proliferator-activated receptor gamma (Homo sapiens) (UniProt P37231); assay: ATG_hPPARg_XSP1: Attagene TRANS-FACTORIAL Multi-Species (XSP1) HepG2 Assay for human Peroxisome Proliferator-activated Receptor gamma (PPARg) (AID 2283800)
Summary of the method: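 HepG2 cells transiently transfected with GAL4-UAS reporter units carrying chimeric NR-Gal4 proteins; 3 nM 6-alpha-fluorotestosterone present. After 24 h dosing, reporter mRNA quantified by RT-PCR and capillary electrophoresis; gain of signal relative to DMSO.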

[11] = test system: zebrafish Peroxisome Proliferator-activated Receptor gamma (PPARg), gene 557037; assay: ATG_zfPPARg_XSP1: Attagene TRANS-FACTORIAL Multi-Species (XSP1) HepG2 Assay for zebrafish Peroxisome Proliferator-activated Receptor gamma (PPARg) (AID 2283801)
Summary of the method: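 HepG2 cells transiently transfected with GAL4-UAS reporter units including a zebrafish PPARg–GAL4 chimera, dosed 24 h with 3 nM 6-alpha-fluorotestosterone present. Reporter mRNA quantified by RT-PCR, FAM labelling, HpaI digestion and capillary electrophoresis; induction versus DMSO.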

[12] = molecular target: mouse Peroxisome Proliferator-activated Receptor gamma (PPARg), Pparg (gene 19016) (UniProt P37238); assay: ATG_mPPARg_XSP1: Attagene TRANS-FACTORIAL Multi-Species (XSP1) HepG2 Assay for mouse Peroxisome Proliferator-activated Receptor gamma (PPARg) (AID 2283802)
mouse Peroxisome Proliferator-activated Receptor gamma (PPARg), Pparg (gene 19016), sequence (P37238 whole entry, looked up, the tested form may be a part): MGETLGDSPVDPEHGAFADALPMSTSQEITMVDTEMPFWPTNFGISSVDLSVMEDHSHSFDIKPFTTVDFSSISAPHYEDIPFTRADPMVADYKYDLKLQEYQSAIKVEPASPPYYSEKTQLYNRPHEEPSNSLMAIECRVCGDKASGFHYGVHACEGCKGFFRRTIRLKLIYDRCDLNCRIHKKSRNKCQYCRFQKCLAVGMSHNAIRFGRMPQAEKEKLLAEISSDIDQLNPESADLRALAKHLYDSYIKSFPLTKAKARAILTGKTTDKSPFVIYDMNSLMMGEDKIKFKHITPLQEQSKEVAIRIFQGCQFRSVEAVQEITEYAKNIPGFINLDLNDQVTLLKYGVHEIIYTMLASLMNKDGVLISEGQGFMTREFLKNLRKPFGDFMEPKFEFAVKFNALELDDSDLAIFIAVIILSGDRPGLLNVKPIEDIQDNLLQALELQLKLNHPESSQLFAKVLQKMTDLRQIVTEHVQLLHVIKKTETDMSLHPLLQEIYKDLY
Summary of the method: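 HepG2 cells transiently transfected with GAL4-UAS reporter units driven by mouse PPARg–GAL4 chimera; 3 nM 6-alpha-fluorotestosterone present. After 24 h dosing, reporter mRNA quantified by RT-PCR, fluorescent labelling and capillary electrophoresis; gain of signal versus DMSO.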

[13] = molecular target: Nuclear receptor subfamily 1 group I member 2 (Mus musculus) (UniProt O54915); assay: ATG_mPXR_XSP1: Attagene TRANS-FACTORIAL Multi-Species (XSP1) HepG2 Assay for mouse Pregnane X Receptor (PXR) (AID 2283803)
Nuclear receptor subfamily 1 group I member 2 (Mus musculus), sequence (O54915 whole entry, looked up, the tested form may be a part): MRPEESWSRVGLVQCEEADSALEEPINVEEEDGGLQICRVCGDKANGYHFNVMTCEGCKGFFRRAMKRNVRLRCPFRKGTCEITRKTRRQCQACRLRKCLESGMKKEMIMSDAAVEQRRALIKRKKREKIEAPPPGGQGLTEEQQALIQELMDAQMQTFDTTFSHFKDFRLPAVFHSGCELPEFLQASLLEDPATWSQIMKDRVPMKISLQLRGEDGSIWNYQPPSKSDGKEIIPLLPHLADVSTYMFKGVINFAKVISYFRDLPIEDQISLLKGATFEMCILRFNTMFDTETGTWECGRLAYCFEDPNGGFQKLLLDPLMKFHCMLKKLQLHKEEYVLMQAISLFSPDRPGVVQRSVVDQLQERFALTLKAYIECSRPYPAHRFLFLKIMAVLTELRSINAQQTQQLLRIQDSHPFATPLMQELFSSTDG
Summary of the method: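 Transiently transfected HepG2 cells expressing a receptor-Gal4 chimera drive a GAL4-UAS reporter; 3 nM 6-alpha-fluorotestosterone included. Reporter mRNA read 24 h post-dose by RT-PCR and capillary electrophoresis; gain of signal relative to DMSO.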

[14] = molecular target: frog Thyroid hormone Receptor alpha (TRa), thra-a (gene 397942) (UniProt P15204); assay: ATG_frTRa_XSP1: Attagene TRANS-FACTORIAL Multi-Species (XSP1) HepG2 Assay for frog Thyroid hormone Receptor alpha (TRa) (AID 2283804)
frog Thyroid hormone Receptor alpha (TRa), thra-a (gene 397942), sequence (P15204 whole entry, looked up, the tested form may be a part): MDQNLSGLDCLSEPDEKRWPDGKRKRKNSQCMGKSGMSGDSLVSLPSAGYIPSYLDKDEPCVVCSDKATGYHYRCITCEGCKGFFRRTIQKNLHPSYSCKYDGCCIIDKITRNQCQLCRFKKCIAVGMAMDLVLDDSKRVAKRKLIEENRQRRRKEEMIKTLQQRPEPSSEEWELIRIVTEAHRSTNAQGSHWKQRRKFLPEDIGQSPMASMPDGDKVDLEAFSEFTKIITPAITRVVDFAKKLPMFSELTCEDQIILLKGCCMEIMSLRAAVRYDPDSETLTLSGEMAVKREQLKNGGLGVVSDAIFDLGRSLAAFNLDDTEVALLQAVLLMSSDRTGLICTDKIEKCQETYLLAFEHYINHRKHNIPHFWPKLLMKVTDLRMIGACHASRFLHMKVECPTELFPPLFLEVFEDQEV
Summary of the method: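 HepG2 cells transiently transfected with frog TRa-GAL4 chimeric reporter units, dosed 24 hr with 3 nM 6-alpha-fluorotestosterone present; reporter mRNA quantified by RT-PCR, fluorescent labelling and capillary electrophoresis, gain of signal versus DMSO.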

[15] = molecular target: human Thyroid hormone Receptor alpha (TRa), THRA (gene 7067) (UniProt P10827); assay: ATG_hTRa_XSP1: Attagene TRANS-FACTORIAL Multi-Species (XSP1) HepG2 Assay for human Thyroid hormone Receptor alpha (TRa) (AID 2283805)
human Thyroid hormone Receptor alpha (TRa), THRA (gene 7067), sequence (P10827 whole entry, looked up, the tested form may be a part): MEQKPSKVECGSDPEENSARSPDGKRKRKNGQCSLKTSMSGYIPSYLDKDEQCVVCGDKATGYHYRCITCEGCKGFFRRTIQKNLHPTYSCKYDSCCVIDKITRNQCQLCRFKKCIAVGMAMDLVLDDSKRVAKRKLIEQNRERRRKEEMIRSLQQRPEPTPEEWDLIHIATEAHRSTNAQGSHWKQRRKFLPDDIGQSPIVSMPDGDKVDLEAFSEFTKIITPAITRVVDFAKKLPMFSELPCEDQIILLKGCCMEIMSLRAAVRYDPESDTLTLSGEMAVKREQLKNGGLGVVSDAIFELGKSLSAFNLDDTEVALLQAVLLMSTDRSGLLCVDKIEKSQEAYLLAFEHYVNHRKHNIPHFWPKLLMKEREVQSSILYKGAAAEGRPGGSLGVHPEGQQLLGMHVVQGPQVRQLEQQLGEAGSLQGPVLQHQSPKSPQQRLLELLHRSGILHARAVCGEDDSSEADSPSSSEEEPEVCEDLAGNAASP
Summary of the method: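 HepG2 cells transiently transfected with GAL4-UAS reporter units expressing chimeric NR-Gal4 proteins, dosed 24 hours with 3 nM 6-alpha-fluorotestosterone present. Reporter mRNA measured by RT-PCR and capillary electrophoresis; gain of signal fitted versus DMSO.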

[16] = test system: turtle Androgen Receptor (AR), gene 101947425; assay: ATG_trAR_XSP1: Attagene TRANS-FACTORIAL Multi-Species (XSP1) HepG2 Assay for turtle Androgen Receptor (AR) (AID 2283786)
Summary of the method: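 HepG2 cells transiently transfected with a turtle AR–GAL4 chimera and GAL4-UAS reporter, co-treated with 3 nM 6-alpha-fluorotestosterone for partial stimulation. Reporter mRNA is quantified at 24 h by RT-PCR and capillary electrophoresis, gain-of-signal versus DMSO.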

[17] = molecular target: GAL4 Transcription Factor (Internal Marker), GAL4 (gene 855828) (UniProt P04386); assay: ATG_GAL4_XSP1: Attagene TRANS-FACTORIAL Multi-Species (XSP1) HepG2 Assay for GAL4 Transcription Factor (Internal Marker) (AID 2283789)
GAL4 Transcription Factor (Internal Marker), GAL4 (gene 855828), sequence (P04386 whole entry, looked up, the tested form may be a part): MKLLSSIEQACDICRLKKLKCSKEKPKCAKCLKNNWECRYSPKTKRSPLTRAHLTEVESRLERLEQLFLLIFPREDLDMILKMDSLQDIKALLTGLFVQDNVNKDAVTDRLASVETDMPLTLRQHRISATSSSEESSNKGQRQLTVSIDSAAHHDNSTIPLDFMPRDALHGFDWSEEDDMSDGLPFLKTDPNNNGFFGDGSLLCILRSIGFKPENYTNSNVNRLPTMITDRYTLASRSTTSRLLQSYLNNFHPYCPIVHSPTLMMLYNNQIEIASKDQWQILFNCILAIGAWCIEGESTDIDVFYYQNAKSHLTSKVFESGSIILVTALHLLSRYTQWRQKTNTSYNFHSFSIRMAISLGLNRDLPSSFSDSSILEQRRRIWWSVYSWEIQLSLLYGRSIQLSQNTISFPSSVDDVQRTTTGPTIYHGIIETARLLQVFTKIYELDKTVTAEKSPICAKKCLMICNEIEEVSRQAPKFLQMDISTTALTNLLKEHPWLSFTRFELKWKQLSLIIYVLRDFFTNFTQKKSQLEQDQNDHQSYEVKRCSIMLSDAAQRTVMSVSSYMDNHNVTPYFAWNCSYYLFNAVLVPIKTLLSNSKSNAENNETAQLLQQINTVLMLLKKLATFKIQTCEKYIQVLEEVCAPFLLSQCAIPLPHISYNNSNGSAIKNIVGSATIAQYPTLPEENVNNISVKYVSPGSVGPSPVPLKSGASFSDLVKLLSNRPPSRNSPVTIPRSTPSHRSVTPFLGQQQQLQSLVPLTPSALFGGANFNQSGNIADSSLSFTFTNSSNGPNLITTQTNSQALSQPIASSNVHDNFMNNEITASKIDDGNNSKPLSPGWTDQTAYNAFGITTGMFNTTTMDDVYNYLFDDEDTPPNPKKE
Summary of the method: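 HepG2 cells transiently transfected with multiplexed GAL4-UAS reporter units were exposed for 24 h with 3 nM 6-alpha-fluorotestosterone present. Reporter mRNA was quantified by RT-PCR, FAM labelling, HpaI digestion and capillary electrophoresis; background-control readout, gain-of-signal versus DMSO.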

[18] = ATG_M_19_XSP1: Attagene TRANS-FACTORIAL Multi-Species (XSP1) HepG2 Assay for M19 Transcription Factor (Internal Marker) (AID 2283798)
Summary of the method: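 HepG2 cells transiently transfected with multiplexed GAL4-UAS reporter units, dosed 24 h with 3 nM 6-alpha-fluorotestosterone present for partial AR stimulation. Reporter mRNA measured by RT-PCR with capillary electrophoresis; gain-of-signal fitted relative to DMSO.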

[19] = ATG_M_32_XSP1: Attagene TRANS-FACTORIAL Multi-Species (XSP1) HepG2 Assay for M32 Transcription Factor (Internal Marker) (AID 2283799)
Summary of the method: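 HepG2 cells transiently transfected with multi-species TRANS reporter units, dosed 24 h with 3 nM 6-alpha-fluorotestosterone present. Internal-marker reporter mRNA quantified by RT-PCR and capillary electrophoresis; positive-direction fit versus DMSO.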

[20] = test system: turtle Thyroid Hormone Receptor, alpha (TRa), gene 101949057; assay: ATG_trTRa_XSP1: Attagene TRANS-FACTORIAL Multi-Species (XSP1) HepG2 Assay for turtle Thyroid Hormone Receptor, alpha (TRa) (AID 2283806)
Summary of the method: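 HepG2 cells transiently transfected with GAL4-UAS reporter units and chimeric receptor-Gal4 constructs, with 3 nM 6-alpha-fluorotestosterone present. Reporter mRNA was quantified 24 h after dosing by RT-PCR, 6-FAM labelling and capillary electrophoresis; gain of signal versus DMSO.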

O=C(O)C1(C(=O)Nc2ccc(Cl)cc2Cl)CC1
outcome [1]: inactive
outcome (AR (gene 367) [2]): inactive
outcome [3]: inactive
AC50 (AR (gene 367) [4]): 65.1 µM (active)

CC(=O)S[C@@H]1CC2=CC(=O)CC[C@]2(C)[C@H]2CC[C@@]3(C)[C@@H](CC[C@@]34CCC(=O)O4)[C@H]12
outcome [5]: inactive
outcome [6]: inactive
outcome [7]: inactive
outcome [8]: inactive
outcome [9]: inactive
outcome [10]: inactive
outcome [11]: inactive
outcome [12]: inactive
AC50 [13]: 0.411 µM (active)
outcome [14]: inactive
outcome [15]: inactive

CCCCC(CC)COC(=O)c1ccccc1C(=O)O (configuration not stated)
AC50 [6]: 46 µM (active)
outcome [1]: inactive
outcome [3]: inactive
outcome [16]: inactive
outcome [7]: inactive
outcome [17]: inactive
outcome [8]: inactive
outcome [9]: inactive
outcome [18]: inactive
outcome [19]: inactive
AC50 [11]: 64.2 µM (active)
AC50 [12]: 13.2 µM (active)
AC50 [13]: 3.95 µM (active)
outcome [20]: inactive

CC1(C)C(C=C(Cl)Cl)C1C(=O)OCc1cccc(Oc2ccccc2)c1 (configuration not stated)
outcome [5]: inactive
outcome [6]: inactive
outcome (AR (gene 367) [2]): inactive
outcome [16]: inactive
AC50 (AR (gene 367) [4]): 33 µM (active)
outcome [17]: inactive
outcome [18]: inactive
outcome [11]: inactive
AC50 [13]: 1.73 µM (active)
outcome [14]: inactive
outcome [20]: inactive

c1ccc2[nH]c(-c3cscn3)nc2c1
outcome [1]: inactive
outcome (AR (gene 367) [2]): inactive
AC50 (AR (gene 367) [4]): 50 µM (active)

CCCCC(CC)CN1C(=O)C2C3C=CC(C3)C2C1=O (configuration not stated)
AC50 [5]: 2.7 µM (active)
AC50 [1]: 70.2 µM (active)
outcome [17]: inactive
outcome [18]: inactive
outcome [19]: inactive
AC50 [10]: 15.5 µM (active)
outcome [11]: inactive
AC50 [12]: 27.7 µM (active)
AC50 [13]: 0.845 µM (active)

CC(C)(c1ccc(O)cc1)c1ccc(O)cc1
AC50 [6]: 0.195 µM (active)
outcome [3]: inactive
AC50 (AR (gene 367) [4]): 43.6 µM (active)
outcome [8]: inactive
outcome [9]: inactive
outcome [12]: inactive
outcome [13]: inactive
outcome [14]: inactive
outcome [15]: inactive
outcome [20]: inactive

COC(=O)CSc1cc(N=c2sc(=O)n3n2CCCC3)c(F)cc1Cl
outcome [1]: inactive
outcome (AR (gene 367) [2]): inactive
AC50 [3]: 89.5 µM (active)
outcome (AR (gene 367) [4]): inactive

c1ccc(Nc2ccccc2)cc1
outcome [1]: inactive
